# Shown are actives, neighbours in structure and some others; about 7.6% of the full set was active somewhere.
# KCNH2 3.1 block: qHTS for Inhibitors of KCHN2 3.1: Mutant qHTS; hit rate 0.95% among 340,000; Potassium voltage-gated channel subfamily H member 2, brain isoform KCNH2 3.1 (human); U2OS KCNH2 3.1, thallium flux FluxOr; hits give low values; activity change, % (tested at about 1.8 µM);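 active = maximum activity change below -70%; inconclusive = maximum activity change from -70% to -50%; inactive = maximum activity change above -50%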;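 also: thallium influx rate constant from kinetic fluorescence after stimulation buffer; % is scaled to controls: 0 for no effect and ±100 for the full control effect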
#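 Kinetic fluorescence (2 min after stimulation buffer) measures Tl+ influx through KCNH2 3.1 expressed by viral transduction in U2OS cells; the rate constant is normalized against DMSO controls serving as positive and negative references.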
# hERG WT inh: qHTS for Inhibitors of KCHN2 3.1: Wildtype qHTS | U2OS, BacMam KCNH2, thallium flux FluxOr; hits give low values | activity change, % at 1.84 µM | hit rate 0.37% among 340,000 | AID 720551, 2013;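 active = maximum activity change below -70%; inconclusive = maximum activity change between -70% and -50%; inactive = maximum activity change above -50%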; also: % is scaled to controls: 0 for no effect and ±100 for the full control effect
# Target sequence (Q12809 whole entry, looked up): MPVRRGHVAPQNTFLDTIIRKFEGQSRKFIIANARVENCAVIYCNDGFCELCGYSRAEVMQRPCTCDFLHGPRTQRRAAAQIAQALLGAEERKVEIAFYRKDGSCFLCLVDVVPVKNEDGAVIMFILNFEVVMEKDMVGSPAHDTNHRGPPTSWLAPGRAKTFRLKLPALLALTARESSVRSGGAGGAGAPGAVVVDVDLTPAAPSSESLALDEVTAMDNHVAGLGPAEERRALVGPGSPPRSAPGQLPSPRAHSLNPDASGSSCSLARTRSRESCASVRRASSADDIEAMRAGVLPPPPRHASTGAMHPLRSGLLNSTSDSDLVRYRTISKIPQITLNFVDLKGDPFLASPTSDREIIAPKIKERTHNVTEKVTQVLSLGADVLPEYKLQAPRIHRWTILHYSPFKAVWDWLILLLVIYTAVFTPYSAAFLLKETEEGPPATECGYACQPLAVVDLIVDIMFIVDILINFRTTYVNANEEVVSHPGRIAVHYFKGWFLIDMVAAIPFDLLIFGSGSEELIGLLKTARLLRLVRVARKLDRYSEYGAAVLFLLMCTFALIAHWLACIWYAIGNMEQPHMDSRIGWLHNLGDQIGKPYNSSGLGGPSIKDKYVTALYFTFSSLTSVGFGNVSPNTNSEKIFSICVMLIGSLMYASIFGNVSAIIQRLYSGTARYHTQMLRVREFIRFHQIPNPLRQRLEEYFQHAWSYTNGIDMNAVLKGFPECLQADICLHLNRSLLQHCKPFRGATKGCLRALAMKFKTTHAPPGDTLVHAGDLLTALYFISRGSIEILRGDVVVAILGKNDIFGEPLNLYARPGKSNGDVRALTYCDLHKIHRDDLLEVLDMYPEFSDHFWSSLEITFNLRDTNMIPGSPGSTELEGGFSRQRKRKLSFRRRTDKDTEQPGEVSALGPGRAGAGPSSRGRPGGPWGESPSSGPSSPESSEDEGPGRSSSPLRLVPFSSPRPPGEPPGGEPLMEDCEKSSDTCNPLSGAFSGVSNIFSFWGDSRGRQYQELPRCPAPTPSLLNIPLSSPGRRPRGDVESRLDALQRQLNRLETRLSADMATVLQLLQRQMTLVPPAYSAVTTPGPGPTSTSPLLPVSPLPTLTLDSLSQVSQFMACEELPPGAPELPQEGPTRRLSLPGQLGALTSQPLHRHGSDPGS
#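 U2OS cells transduced with wild-type KCNH2 virus are loaded with FluxOr dye for 45 min, and thallium flux is measured in kinetic reads before and after stimulation buffer. Rate constants are normalized to DMSO controls.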
# MCF10A rereplic: A quantitative high throughput screen for small molecules that induce DNA re-replication in MCF 10a normal breast cells | hit rate 2.9% among 350,000 | AID 624296, 2012 | MCF 10A DNA re-replication, Hoechst nuclear intensity, 48 h | Potency, µM (highest dose often 46.1 µM), inactives show at the highest dose activity, positive = re-replication, most hits filed as activators; also: potency is read from the fitted curve at half-maximal effect; % of control where 0% means no effect; nearly all actives have a fitted effect of over 50% in size
# SW480 rerep: A quantitative high throughput screen for small molecules that induce DNA re-replication in SW480 colon adenocarcinoma cells; Potency, µM (doses to about 46.1 µM), for the others: top-dose re-replication activation, most hits filed as activators; SW480 DNA re-replication, Hoechst DNA content imaging, 48 h; hit rate 1.8% among 340,000; also: potency is read from the fitted curve at half-maximal effect; % of control where 0% means no effect; nearly all actives have a fitted effect of over 55% in size
#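 Hoechst fluorescence of nuclei (405 nm excitation, 500-530 nm emission) measured by plate-scanning imager after 48 hr compound exposure at 37 C; re-replication scored as increased number of nuclei with elevated intensity.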
# KB-V1 MDR tox: qHTS assay for MDR1-selective chemotherapeutics: Primary screen using the drug-selected MDR subline cells KB-V1. KB-V1 MDR cells viability, CellTiter-Glo, 72 h. Potency, µM (highest dose often 46.1 µM), usual class: cytotoxic. hit rate 3.4% among 400,000. AID 1347076, 2019; also: potency is read from the fitted curve at half-maximal effect; % is scaled to controls: 0 for no effect and ±100 for the full control effect; nearly all actives have a fitted effect of over 60% in size
#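 Compound-treated KB-V1 multidrug-resistant cells, 72 h, 37 degrees C; viability by CellTiter-Glo. Fitted qHTS curves give the values.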
# KB-3-1 cytotox: qHTS assay for MDR1-selective chemotherapeutics: Primary screen using the parental adenocarcinoma cell KB-3-1; KB-3-1 viability, CellTiter-Glo ATP luminescence, 72 h; Potency, µM (top dose mostly 46.1 µM), most hits filed as cytotoxic; AID 1347075, 2019; hit rate 1.4% among 400,000; also: potency is read from the fitted curve at half-maximal effect; % is scaled to controls: 0 for no effect and ±100 for the full control effect; nearly all actives have a fitted effect of over 60% in size
#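 72 h, 37 °C compound treatment of KB-3-1 parental cells; CellTiter-Glo added, 10 min, luminescence read. Data corrected against DMSO-only plates and normalized before curve fitting.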
# * = called active by the depositor; i = inactive; ? = inconclusive; nt = no result given; ! = not confirmed by another sample; [ ] = dose if it differs, or a comment. Unless noted, calls follow the shape of the dose curve; as a rule, active = well fitted curve in the direction sought with a large enough effect; inconclusive = small, poorly fitted or top-dose-only effect, or another doubt; inactive = no such curve, though single readings can be large; an effect the other way counts as inactive or inconclusive.
SMILES,KCNH2 3.1 block,hERG WT inh,MCF10A rereplic,SW480 rerep,KB-V1 MDR tox,KB-3-1 cytotox
COc1ccc(C(=O)/C=C/c2ccccc2OC)c(OC(=O)c2ccc([N+](=O)[O-])cc2)c1,-15,8,?,?,?,?
O=C(c1ccc(Cl)cc1Cl)N1CCN(c2ccc(N3CCOCC3)nn2)CC1,-14,9,13%,0%,?,i
CCOc1ccc(N2C(=O)/C(=C/c3ccccc3)N=C2SC)cc1,-4,-1,5.8µM*,7%,i,i
NNC(=O)c1cc2c(s1)-c1cc(Cl)ccc1SC2,-8,7,21µM*,29µM*,i,?
Oc1c(C(Nc2cccnc2)c2ccc(C(F)(F)F)cc2)ccc2cccnc12 (stereo unspecified),nt,nt,nt,nt,i,i
Cc1cccc(/C=N\NC(=O)c2ccccc2-n2cccc2)c1,3,0,-35%,-9%,i,i
CC1=NN(c2ccccc2)C(=O)/C1=C/N(C)C,6,-1,-1%,4%,i,i
CCOc1ccccc1OCCCC(=O)Nc1nc2ccccc2[nH]1,-7,-1,5%,12%,i,i
O=C(CSc1nnc(-c2ccco2)n1-c1ccccc1)N1CCOCC1,-1,8,4%,-7%,?,i
COc1cc(C(=O)N2CCN(c3ccccc3)CC2)c2ccccc2n1,2,2,?,10µM*,?,0.58µM*
Cc1ccc2nc(-c3ccncc3)c(NC3CCCCC3)n2c1,2,-22,9%,0%,21µM*,?
Cc1ccc(-c2c(C#N)c(N)nc3c2CCCCC3)o1,-9,2,?,-8%,i,?
Cc1ccc(N(CCC(=O)N2CCOCC2)S(=O)(=O)c2ccccc2)cc1,-5,3,?,-7%,nt,nt
Cc1cc2cc3c(=O)[nH]c(=O)nc-3n(CC(O)C(O)C(O)CO)c2cc1C (stereo unspecified),0,2,?,21µM*,i,i
Cc1nn2c(Nc3ccc(F)cc3)c3c(nc2c1-c1ccccc1)CCC3,12,27,18%,-5%,?,i
COCCn1c(C(C)C)nc2sc3ccccc3c(=O)c2c1=O,9,10,?,-15%,16µM*,i
Cc1cc2oc(=O)cc(C)c2cc1NC(=O)CCl,-10,1,29%,?,i,?
Cc1ccc(C(=O)N2CCCCCC2)cc1S(=O)(=O)Nc1ccccc1,nt,2,2%,-5%,?,i
CC(C(=O)NC(C)(C)C)N(C(=O)CS(=O)CC(=O)Nc1ccc(F)cc1)c1ccccc1F (stereo unspecified),13,-8,-2%,3%,i,i
COc1ccc(NC(=S)N2CCN(C(=O)c3ccccc3)CC2)cc1,1,-9,4%,-6%,?,i
CC(C)(C)S(=O)(=O)c1cnc2c(-c3ccc(Cl)cc3)cnn2c1N,-5,-1,14%,-13%,i,?
O=C(Nc1c(C(=O)NCc2ccco2)cnn1-c1ccccc1)c1cccc(F)c1,4,-3,0%,-2%,9.2µM*,i
CCOC(=O)C1=CC[C@@H](c2cccc(C)c2)N(S(=O)(=O)c2ccc(C)cc2)[C@H]1C(=O)OCC,-2,-6,?,-14%,?,?
Fc1ccc(F)c(CNc2ncnc3cc(Cl)ccc23)c1,-2,-20,5%,17%,i,?
CN1CCc2c(OCC(=O)NC3CCCCC3)cccc2C1=O,8,-2,-2%,-16%,i,i
SMILES,KCNH2 3.1 block,hERG WT inh,MCF10A rereplic,SW480 rerep,KB-V1 MDR tox,KB-3-1 cytotox
C[n+]1ccccc1/C=N\O,nt,nt,-2%[20.6 µM],-3%[20.6 µM],nt,nt
Oc1ccc(C[C@H]2CNC(=S)N2CC2CCCN2C[C@H](Cc2ccc(O)cc2)N2C[C@H](Cc3ccc(O)cc3)N(CC3CCCCC3)C2=S)cc1 (stereo partly specified),-16,-11,12µM*,?,i,?
CC(NNC(=S)N1CCN(c2ccccn2)CC1)c1nccc2ccccc12 (stereo unspecified),-13,14,?,?,0.46µM*,?
Cc1cccc(-n2c3nc(=O)n(C)c(=O)c-3cc3c(C)nn(-c4ccccc4)c32)c1C,nt,nt,nt,nt,?,i
CCc1nnc(NC(=O)c2nc(S(=O)(=O)Cc3cccc(C)c3)ncc2Cl)s1,-4,-9,?,5.8µM*,?,21µM*
Clc1ccc(CNc2ncnc3[nH]ncc23)c(Cl)c1,-4,1,17%,-6%,i,i
COCCCn1c(=O)c2ccccc2n(Cc2ccc(C)cc2)c1=O,-123*,7,9%,-2%,i,?
CCCCN(C(=O)CCCc1nc2ccccc2c(=O)[nH]1)c1c(N)n(CCCC)c(=O)[nH]c1=O,-4,-6,-2%,-1%,i,?
COc1cc2c(cc1OC)CN(c1nc(CN3CCOCC3)nc3sc4c(c13)CCCC4)CC2,-30,20,18µM*,8%,?,?
COc1ccc(Nc2nc3ccccc3c3nnc(C)n23)cc1Cl,nt,nt,nt,nt,i,i
Cc1c(C(=O)N2CCOCC2)sc2nc(-c3ccccc3)cn12,-3,-2,-12%,-9%,23µM*,i
O=C1c2ccc([N+](=O)[O-])cc2C(=O)N1c1ccc(Cl)cn1,-43,-4,-14%,13%,i,i
Cc1ccc(S(=O)(=O)N/N=C/c2ccc(OCC(=O)N3CCOCC3)cc2)cc1,-72*,0,4%,6%,i,i
CS(=O)(=O)c1ccc(Cl)c(NC(=O)Cc2c(F)cccc2Cl)c1,-19,0,4%,6%,i,i
C=CCn1c(COc2ccc(OC)cc2)nnc1SCn1nnc2ccccc2c1=O,12,0,-67%,-30%,21µM*,i
Cn1c(C(=O)N2CCCC(C(=O)NCCCc3ccccc3)C2)cc2sccc21 (stereo unspecified),-22,2,-6%,-2%,21µM*,i
Cc1ccccc1Cn1c(=N)n(CC(=O)c2ccc([N+](=O)[O-])cc2)c2ccccc21,-37,-17,?,1%,18µM*,?
